# Compound activity (PubChem BioAssay)
# An excerpt weighted towards active compounds, which were near 1.4% of everything screened.
# Rango release inh = prevents RanGTP from dissociating the Rango-importin beta complex; O95149+P62826; Biochemical FRET Rango-importin beta, RanGTP-induced dissociation; Potency, µM (series often up to 46.1 µM), without a hit: at the highest dose activity change, negative = inhibition; 0.071% of 340,000 active; AID 540253; note: potency is the fitted concentration of half-maximal effect; % of control where 0% means no effect; nearly all actives have a fitted effect of over 45% in size
#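 Rango FRET biosensor (snurportin-1 IBB flanked by N-terminal EYFP and C-terminal CFP10) at 0.1 uM, with 0.25 uM importin beta in PBS, 1mM DTT, 0.02% Tween-20, 0.1% BSA. 0.6 uM Ran, 2mM GTP and 0.2 uM RCC1 were then added for 45 min at room temperature. Inhibition read as loss of FRET rise.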
# CCT chaperon mod = changes cytosolic chaperonin activity; purified chaperonin ATPase assay, HTRF ADP detection, 30 min; activity change, % (test concentration not listed), hits read low; 0.3% of 360,000 active; in the data active = activity change below about -30%; note: % is set by controls: 0 for no effect and ±100 for the full control effect
#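 We incubate TRiC, 40 or 20 nM final, with library compounds at 76 uM and 10 uM ATP for 30 min at 37 °C. ADP formed is detected with Transcreener HTRF reagents after 30 min at room temperature.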
# KCNH2 3.1 block = KCNH2 3.1 (human) potassium channel inhibition; U2OS KCNH2 3.1, thallium flux FluxOr; active compounds read low; activity change, % (tested at about 1.8 µM); 0.95% of 340,000 active; AID 720553;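 active = maximum activity change below -70%; inconclusive = maximum activity change from -70% to -50%; inactive = maximum activity change above -50%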;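 note: thallium influx rate constant from kinetic fluorescence after stimulation buffer; % is set by controls: 0 for no effect and ±100 for the full control effect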
#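 FluxOr-based Tl+ influx in U2OS cells transduced with KCNH2 3.1 virus; rate constants normalized to DMSO controls.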
# MmCpn inh = M. maripaludis TRiC chaperonin inhibition; Potency, µM (series often up to 76.9 µM), without a hit: at the highest dose activity, negative = inhibition, most hits filed as inhibitors; AID 504842; 0.031% of 330,000 active; purified Mm-Cpn ATPase, ADP Transcreener TR-FRET; active = well fitted inhibition curve with a large enough effect; inconclusive = small, poorly fitted or top-dose-only effect; note: potency is the fitted concentration of half-maximal effect; % is set by controls: 0 for no effect and ±100 for the full control effect; nearly all actives have a fitted effect of over 80% in size
#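 Reaction buffer contained 30 mM Tris pH 7.4, 100 mM KCl, 5 mM MgCl2 and 1 mM DTT. Mm-CPN (25 nM final) hydrolysed 10 uM ATP over 30 min at 37°C; ADP was read by HTRF.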
# Rango complex inh = Rango-importin beta binding inhibition; Q14974; Rango CFP/YFP FRET sensor + importin beta, 45 min; Potency, µM (top dose mostly 92.2 µM), inactives show at the top dose inhibition of complex formation; 0.031% of 340,000 active; AID 540263;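 note: potency is the fitted concentration of half-maximal effect; 0% = DMSO wells and 100% = buffer wells lacking importin beta; nearly all actives have a fitted effect of over 15% in size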
#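 FRET biosensor Rango (snurportin 1 IBB between N-terminal EYFP and C-terminal Cerulean), 50 nM in PBS/1 mM DTT/0.02% Tween-20/0.1% BSA, preincubated 5 min RT with compound; 0.125 microM importin beta added, 45 min RT, CFP/YFP FRET ratio read.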
# KCNH2 WT inh = inhibitors of human wildtype KCNH2 potassium channel. activity change, % at 1.84 µM. 0.37% of 340,000 active. U2OS, BacMam KCNH2, thallium flux FluxOr; active compounds read low. Q12809;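 active = maximum activity change below -70%; inconclusive = maximum activity change between -70% and -50%; inactive = maximum activity change above -50%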; note: % is set by controls: 0 for no effect and ±100 for the full control effect
#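 U2OS cells were transduced with wild-type KCNH2 virus (2.03 x 10^8 / mL) for 4 h at room temperature, then cultured overnight at 37 C. Thallium flux was read with FluxOr dye. Rate constants were normalized to DMSO controls.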
# * = called active by the depositor; u = inconclusive; x = no result shown; [ ] = dose if it differs, or a comment. Unless noted, calls come from the whole dose curve.
SMILES,Rango release inh,CCT chaperon mod,KCNH2 3.1 block,MmCpn inh,Rango complex inh,KCNH2 WT inh
C#CCOCCOCCOCCNc1nc(N2CCOCC2)nc(N2CCN(C(=O)[C@H](CCC(=O)O)n3cc(C(N)Cc4ccc(O)cc4)nn3)CC2)n1 (some centres undefined),-3%,-1,-6,x,-1%,-10
CCC(NC(=O)OC(C)(C)C)C(=O)Oc1ccc2c3c(c(=O)oc2c1)CCC3 (centres undefined),12µM*,0,12,-11%,u,4
COC(=O)c1c(-c2ccc(OC)cc2)sc2ccc(N3CCOCC3)cc12,1%,-1,0,50µM*,-1%,-5
C/C(=N/NC(=O)c1ccoc1C)c1cccc(NC(=O)C2CC2)c1,-12%,1,-3,u,2%,-3
Cc1ccc(Nc2nc(N)nc(CN3CCc4ccccc4C3)n2)cc1,-14%,0,-79*,-4%,0%,-12
COC(=O)c1oc2ccccc2c1NC(=O)/C=C/C(=O)O,-12%,-1,-74*,-3%,3%,-10
CSCC(C)N1CCC(CO)(CCc2ccccc2)CC1 (centres undefined),1%,2,-7,2%,0%,20
N#C/C(=C/c1ccc(-c2ccc(S(=O)(=O)N3CCOCC3)cc2)o1)C(=O)NC1CC1,u,1,10,x,u,-80*
CC1CCc2c(sc3ncn4c(SCC(=O)NCc5ccco5)nnc4c23)C1 (centres undefined),-8%,1,-5,0%,-2%,5
CCOC(=O)c1c(NC(C)=O)sc2c1CCC(C=O)=C2Sc1ccccc1,15µM*,-2,14,1%,u,28
CC1CCCCN1C(=O)c1cnn2c(C(F)(F)F)cc(-c3ccco3)nc12 (centres undefined),9.2µM*,0,-12,0%,u,-20
O=C(NCC(O)c1ccccc1)c1ccc(Cl)c(S(=O)(=O)N2CCCCC2)c1 (centres undefined),-1%,-2,-8,-3%,-2%,9
CN(C1=C(NC(=O)c2ccc(Cl)cc2)C(=O)c2ccccc2C1=O)c1ccccc1,0%,0,-98*,-1%,4%,-153*
O=C(Cc1cccs1)Nc1cc(S(=O)(=O)N2CCCCC2)ccc1Cl,7%,-1,-7,-4%,-1%,-6
O=C(Nc1cccc(-n2cnnn2)c1)c1ccoc1COc1ccc(Cl)cc1,-9%,-2,-74*,-7%,1%,u
N#Cc1ccc2c(c1)C[C@]1(c3ccsc3)OC3=C(C(=O)OC4(CCCCC4)C3)C2O1,x,x,x,-10%[15.4 µM],x,x
COC(=O)c1c(-c2cc(OC)cc(OC)c2)sc2ccc(OC)cc12,1%,1,6,35µM*,1%,-2
Cc1ccc(NC(=O)CSc2nnc(C(F)(F)F)n2C)cc1[N+](=O)[O-],7%,1,1,-2%,-1%,0
Cc1ccc(NC(=O)CSc2nnc(-c3ccncc3)n2N)cc1C,9%,0,-7,1%,0%,-204*
CN1CCN(CC(=O)Nc2sc3c(c2C(=O)Nc2ccccc2)CCCC3)CC1,8%,1,-95*,-5%,-1%,-92*
COc1cc(C(=O)NNC(=O)CNC(=O)c2ccc(Br)o2)cc(OC)c1OC,0%,-3,-3,0%,0%,0
Cc1cc(C)nc(NS(=O)(=O)c2ccc(NS(=O)(=O)c3ccsc3)cc2)n1,-2%,0,-89*,0%,-3%,3
C[C@H]1C=C(C(=O)NCc2nc3ccccc3[nH]2)O[C@@H](OCc2ccc(CO)cc2)C1,4%,-4,-17,-1%,-3%,-4
CCCCc1nc2cc(C(=O)N3CCN(c4nc(C)cnc4C)CC3)ccc2o1,-3%,-2,-77*,1%,-3%,-5
O=C1CCN(CCc2ccccc2)CCN1[C@H](CO)Cc1ccccc1,3%,-1,x,2%,-5%,x
SMILES,Rango release inh,CCT chaperon mod,KCNH2 3.1 block,MmCpn inh,Rango complex inh,KCNH2 WT inh
C/C=C/c1ccc(OCCCCN2CCN(CC)CC2)c(OC)c1,-9%,-58*,5,0%,1%,x
Cc1nc(N2CCN(C)CC2)[nH]c(=O)c1Cc1cccc2ccccc12,0%,2,-15,-1%,-1%,-1
COC(=O)c1ccccc1Nc1ccccc1,7%,-32*,-16,-1%,3%,-14
COc1ccc2c(c1)C(=O)CCC2c1ccccc1 (centres undefined),-2%,0,-120*,1%,-1%,8
O=C(COC(=O)Cc1ccccc1F)Nc1ccc(Cl)cn1,-17%,-33*,5,2%,-6%,1
Cc1ccc(NC(=O)/C(=C/c2cccc([N+](=O)[O-])c2)NC(=O)C2CCCCC2)cc1,2%,-2,-79*,1%,-2%,19
NS(=O)(=O)c1ccc(CCNC(=O)/C=C/c2ccccc2[N+](=O)[O-])cc1,17%,0,1,-2%,7%,-9
COc1ccccc1Nc1nc(N)nc(CN2CCN(Cc3ccc4c(c3)OCO4)CC2)n1,22%,0,-110*,1%,-2%,-49
CCCC1NC(C(=O)O)Cc2c1[nH]c1ccccc21 (centres undefined),u,-1,0,u,u,4
CN(C)CCCN(C(=O)CCOc1ccccc1)c1nc2c(F)cccc2s1,14%,0,-12,-4%,0%,5
CCCCC(=O)NC(c1ccccc1)c1ccc2cccnc2c1O (centres undefined),-12%,-1,-3,-1%,-1%,0
Cc1cc(C)c(NC(=O)CCCC(=O)O)c(Cl)c1,-10%,-50*,10,1%,0%,0
CCOc1ccccc1-n1nnnc1SC(C)C(=O)OC (centres undefined),-5%,-1,5,0%,-3%,-13
C=CCn1c(SCC(=O)N2CCN(C(=O)c3ccco3)CC2)nc2sc(CC)cc2c1=O,4%,-2,u,0%,1%,-109*
CN1CCN(CCCOc2ccc(-c3ccccc3)cc2)CC1,14%,2,-90*,-2%,0%,52
CCc1ccc(C(=O)CCC(=O)Nc2ccc(OC)c(S(=O)(=O)N3CCCCC3)c2)cc1,-18%,-3,12,-1%,-1%,1
O=C(N/N=C/c1cccc([N+](=O)[O-])c1)c1cc[n+](CCO)cc1,48%,-3,18,1%,-2%,4
Cc1ccc2nc(-c3ccc(-c4cccc(Cl)c4)cc3)c(NCc3ccccc3)n2c1,u,1,-78*,-1%,u,-1
